# HCV inhibitor: qHTS Assay for Inhibitors of Hepatitis C Virus (HCV) | 3.4% of 340,000 active | Potency, µM (series often up to 41.8 µM), for the others: at the highest dose activity change, negative = inhibition, hits mostly inhibitors | Huh7.5.1 HCVcc-Cre infection, luciferase reporter, 44 h; also: % is scaled to controls: 0 for no effect and ±100 for the full control effect
#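 Whole-lifecycle infectious HCVcc-Cre system; cells 1,000/well, compound then virus (~0.5 moi) added 4 h after plating, 44 h culture. Luciferase read 15 sec following 15 min substrate incubation, room temp.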
# Pf growth 96h: Primary qHTS for delayed death inhibitors of the malarial parasite plastid, 96 hour incubation; Potency, µM (titrated, usually from 28.7 µM), for inactives: at the top dose activity change, negative = inhibition, hits mostly inhibitors; AID 504834, 2011; P. falciparum luciferase reporter growth, 96 h; 6.9% of 320,000 active; also: % is scaled to controls: 0 for no effect and ±100 for the full control effect
#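 Cell-based qHTS: luciferase-tagged P. falciparum in erythrocytes (2% hematocrit, 0.05% parasitemia final) incubated with compounds for 96 hours, 37 C, 5% CO2; luciferase detection reagent then added and luminescence measured.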
# AMA1 RON2 block: qHTS for Inhibitors of AMA1-RON; Towards Development of Antimalarial Drug Lead: Primary Screen; Potency, µM (highest dose often 58.2 µM), without a hit: at the highest dose activity change, negative = inhibition, hits mostly inhibitors; AlphaScreen AMA1-biotinylated RON2 peptide binding; Plasmodium falciparum AMA1 (3D7) - RON2 peptide interaction; 0.2% of 360,000 active;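 also: 0% = vehicle wells and -100% = peptide control; nearly all actives have a fitted effect of over 45% in size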
#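 AMA1 (3D7) with his tag at 25 nM final met compounds first, then biotinylated RON2 peptide at 25 nM; detection used donor plus acceptor beads, 10 µg/mL apiece, read by AlphaScreen after 30 min at room temperature.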
# NS1 function inh: qHTS Assay for Inhibitors of Influenza NS1 Protein Function; Potency, µM (titrated, usually from 46.1 µM), for the others: top-dose activity, positive = more growth; 0.4% of 270,000 active; calls by dose curve; also: actives are rising curves; nearly all actives have a fitted effect of over 50% in size
#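 A cell-based growth assay was used: compounds that relieve NS1-induced slow growth of budding yeast raise OD600. Assay medium was yeast nitrogen base with ammonium sulphate and -URA supplement, pH 6.0, with 2% galactose.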
# Pf growth 48h: Primary qHTS for delayed death inhibitors of the malarial parasite plastid, 48 hour incubation; P. falciparum luciferase growth in erythrocytes, 48 h; Potency, µM (titrated, usually from 28.7 µM), inactives show at the top dose activity change, negative = inhibition, hits mostly inhibitors; 5.9% of 310,000 active; also: % is scaled to controls: 0 for no effect and ±100 for the full control effect
#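 Parasite viability was followed by luminescence of a genomically integrated firefly luciferase. Cultures held 0.1% parasitemia at 2% hematocrit (final), incubated under 5% CO2 at 37 C.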
# SARS PLpro yeast: qHTS of Yeast-based Assay for SARS-CoV PLP; S. cerevisiae expressing SARS-CoV PLpro, growth rescue; Potency, µM (highest dose often 32.9 µM), without a hit: top-dose activity, positive = growth rescue, usual class: activators; 0.19% of 330,000 active; AID 485353, 2010; calls by dose curve; also: 0% is about no effect; nearly all actives have a fitted effect of over 55% in size
# Numbers without * were called inactive; ? = inconclusive; . = no result given; ! = a repeat was not active; [ ] = dose if it differs, or a comment. Shown are actives, neighbours in structure and some others; about 12% of the full set was active somewhere. Unless noted, calls follow the shape of the dose curve; as a rule, active = well fitted curve in the direction sought with a large enough effect; inconclusive = small, poorly fitted or top-dose-only effect, or another doubt; inactive = no such curve, though single readings can be large; an effect the other way counts as inactive or inconclusive. Potency is read from the fitted curve at half-maximal effect.
SMILES,HCV inhibitor,Pf growth 96h,AMA1 RON2 block,NS1 function inh,Pf growth 48h,SARS PLpro yeast
CC(C)COC(=O)N1CCN(S(=O)(=O)c2ccc3c(c2)CCC3)CC1,-13%,?,6%[11.6 µM],.,?,1%
COc1ccc2c(c1)C1(C)CC(C)(C)N2C(=O)N1c1ccccc1 (stereo not given),-17%,10µM*,-8%,14%,?,-13%
CC(=O)OCCn1c2nc(=O)[nH]c(=O)c-2nc2cc(C)c(C)cc21,?,?,-3%,-6%,?,2%
Cc1ccc2nc(/C(C#N)=C/c3ccccc3C(=O)O)[nH]c2c1,12%,?,99%,16%,2.1µM*,2%
O=C(N/N=C/c1c(O)ccc2ccccc12)c1ccc(CO)nc1,11µM*,23%,1%,6%,?,26%
Cc1ccc(Cc2c(C)c(C#N)c3[nH]c4ccccc4n3c2=O)cc1,11µM*,?,3%,-57%,?,-7%
Cc1ccc(S(=O)(=O)N2CC=C(c3ccc(F)cc3)CC2)cc1,10%,0%,6%,-12%,-11%,-27%
N#Cc1cc(C(=O)c2cc(Br)ccc2O)cn(C2CCCCC2)c1=O,11µM*,1µM*,-5%,12%,1.5µM*,7%
O=S(=O)(c1cccc(-c2csc(-c3cccnc3)n2)c1)N1CCCCC1,?,55%,-4%,-53%,9.3µM*,-7%
COc1ccc(NS(=O)(=O)c2ccc(C(=O)N3CCN(Cc4ccccc4)CC3)cc2)cc1,11µM*,?,-12%,.,?,1%
FC(F)(F)c1ccc(N2CCN(c3cc(-c4ccccc4)nc4ncnn34)CC2)nc1,8.9µM*,-18%,0%,-41%,?,0%
N[C@@H](Cc1[nH]nc2ccccc12)C(=O)O,.,.,.,6%,.,.
CC(=O)Oc1ccccc1/C=C/c1ccc2ccccc2[n+]1C,?,192%,-2%,-17%,?,-5%
COCCn1c(N)c(C(=O)NCC2CCCO2)c2nc3ccccc3nc21 (stereo not given),-18%,48%,29%,5%,?,-2%
Cn1c(NC(=O)c2ccc(F)cc2)nc2ccccc21,-13%,-8%,55%,-32%,22%,-2%
Cc1cc(C)n2nc(-c3sccc3-n3c(C)ccc3C)cc2n1,8.9µM*,?,-1%,14%,?,-16%
N#Cc1c(NC(=O)COC(=O)c2ccc(S(=O)(=O)N3CCCC3)cc2)sc2c1CCCCC2,?,28%,11%,18%,5%,21%
CN1CCN(c2ccc(-c3cccc(NC(=O)COc4ccc(Cl)cc4Cl)c3)nn2)CC1,11µM*,-2%,-3%,.,-86%,.
COc1ccc(-n2cc(CN3CCCC3)c(-c3cccc(F)c3)n2)cc1,-16%,249%,10%,1%,?,0%
COc1cccc(CN(C)C(=O)c2cccc(NC(=O)CC3SC(N4CCCCC4)=NC3=O)c2)c1OC (stereo not given),-15%,9.3µM*,-13%,.,10µM*,1%

# Screening data (PubChem BioAssay)
